# Experimental data taken from ChEMBL document CHEMBL1157539, “Thousands of chemical starting points for antimalarial lead identification” (Nature, 2010).
# Legend:
# Type in all cases: functional
# [1] = tested on: Plasmodium falciparum; assay: GSK_TCMDC: Inhibition of Plasmodium falciparum 3D7 in whole red blood cells, using parasite LDH activity as an index of growth. Test compounds present at 2uM
# [2] = tested on: Plasmodium falciparum; assay: GSK_TCMDC: Inhibition of Plasmodium falciparum Dd2 in whole red blood cells, using parasite LDH activity as an index of growth. Test compounds present at 2uM
# [3] = tested on: HepG2; assay: GSK_TCMDC: Percent inhibition of human HepG2 cell line. Test compounds present at 10uM.
smiles,measurement,setting,value
COc1ccccc1-c1[nH]c2ccccc2c1CN1CCC(c2c(C)cccc2C)CC1,Inhibition,[1],96%
same,Inhibition,[2],13%
same,Inhibition,[3],49%
COCCCNc1sc(S(=O)(=O)c2ccccc2)nc1S(=O)(=O)c1ccc(Cl)cc1,Inhibition,[1],95%
same,Inhibition,[2],87%
same,Inhibition,[3],0%
N#Cc1cccc(CN2CCCN(Cc3cccc(C(=O)Nc4ccc(Cl)cc4)c3)CC2)c1.O=C(O)C(F)(F)F,Inhibition,[1],82%
same,Inhibition,[2],9%
same,Inhibition,[3],46%
CC(C)c1cc(Oc2c(I)cc(CCNCc3ccccc3)cc2I)ccc1O.Cl,Inhibition,[1],95%
same,Inhibition,[2],54%
same,Inhibition,[3],42%
CCNC(=O)Nc1cccc(-c2ccc(-c3nc4cccc(C)c4[nH]3)s2)c1,Inhibition,[1],96%
same,Inhibition,[2],20%
same,Inhibition,[3],32%
CCCNc1nc(Nc2ccccc2C)nc2ccccc12,Inhibition,[1],95%
same,Inhibition,[2],64%
same,Inhibition,[3],13%
CC(=O)Nc1nc(C(=O)Nc2ccc(-c3ccc(-c4nc5ccccc5[nH]4)cc3)cc2)cs1,Inhibition,[1],100%
same,Inhibition,[2],53%
same,Inhibition,[3],38%
COc1ccc(S(=O)(=O)Nc2cc(C)cc(Br)c2OC)cc1N1CCN(C(=O)C(Cl)(Cl)Cl)CC1.Cl,Inhibition,[1],91%
same,Inhibition,[2],66%
same,Inhibition,[3],9%
CN(C)CCn1c(=N)n(CC(O)c2ccc(Cl)c(Cl)c2)c2ccccc21.Cl (configuration not stated),Inhibition,[1],99%
same,Inhibition,[2],6%
same,Inhibition,[3],20%
COc1ccc(Nc2nccc(N3CCC(NS(=O)(=O)c4ccc(NC(C)=O)cc4)C3)n2)cc1 (configuration not stated),Inhibition,[1],100%
same,Inhibition,[2],16%
same,Inhibition,[3],3%
O=C(c1ccc([N+](=O)[O-])o1)N1CCN(c2nc3c(Cl)cccc3s2)CC1,Inhibition,[1],91%
same,Inhibition,[2],87%
same,Inhibition,[3],0%
N#Cc1cccc(NC(=O)Nc2ccc(-c3csc(-c4nc5ccccc5[nH]4)c3)cc2)c1,Inhibition,[1],100%
same,Inhibition,[2],97%
same,Inhibition,[3],63%
COc1cc(NCC2(CNCc3cn(Cc4ccccc4)c4ccccc34)CCCCC2)nc2ccccc12.Cl,Inhibition,[1],95%
same,Inhibition,[2],12%
same,Inhibition,[3],65%
O=C(CCC1CCCCC1)NCCNc1cccc2ccccc12,Inhibition,[1],90%
same,Inhibition,[2],57%
same,Inhibition,[3],7%
CC(C)NC(=O)c1cccc(-c2ccc(OCCN3CCCC3c3cc4ccccc4[nH]3)cc2)c1 (configuration not stated),Inhibition,[1],100%
same,Inhibition,[2],34%
same,Inhibition,[3],25%
CCCCc1cc(NCc2ccncc2)nc(Nc2ccc(OC)cc2)n1,Inhibition,[1],93%
same,Inhibition,[2],22%
same,Inhibition,[3],11%
Oc1cccc(CNCCCN(Cc2ccccc2)c2ccccc2)c1,Inhibition,[1],99%
same,Inhibition,[2],97%
same,Inhibition,[3],7%
Cc1[nH]c(/C=C2\C(=O)Nc3ccc(S(=O)(=O)Cc4c(Cl)cccc4Cl)cc32)c(C)c1C(=O)N1CCC[C@@H]1CN1CCCC1 [PHA-665752],Inhibition,[1],85%
same,Inhibition,[2],92%
same,Inhibition,[3],33%
COc1ccc(CNc2cc(C)nc3sc4c(c23)CCC2(C4)OCCO2)cc1,Inhibition,[1],96%
same,Inhibition,[2],2%
same,Inhibition,[3],4%
COc1cc(OC)c(NC(=O)Nc2ccnc3ccccc23)cc1Cl,Inhibition,[1],97%
same,Inhibition,[2],9%
same,Inhibition,[3],19%
CN(C)CCOc1ccc(N2CCN(CCCCNC(=O)c3ccc(/C=C/c4cc(Cl)cc(Cl)c4)cc3)CC2)cc1,Inhibition,[1],98%
same,Inhibition,[2],84%
same,Inhibition,[3],97%
O=C(Nc1ccc(-c2cccc(-c3nc4ccccc4[nH]3)c2)cc1)c1cnn2cccnc12,Inhibition,[1],99%
same,Inhibition,[2],36%
same,Inhibition,[3],64%
CC(C)(C)c1ccc(-c2cc3c(ccc4nc(N)nc(N)c43)[nH]2)cc1,Inhibition,[1],100%
same,Inhibition,[2],100%
same,Inhibition,[3],100%
CN(CCCN(C)c1cc(NC(=O)c2ccc(F)cc2)ccn1)Cc1cccc(O)c1.O=C(O)C(F)(F)F,Inhibition,[1],90%
same,Inhibition,[2],0%
same,Inhibition,[3],2%
O=C(Nc1cccc(-c2nn3ccccc3c2-c2ccnc(Nc3cccc(F)c3)n2)c1)c1c(F)ccc(F)c1F,Inhibition,[1],96%
same,Inhibition,[2],73%
same,Inhibition,[3],33%
COc1cc(F)c2ncc(F)c([C@@H](O)CN3CCC(NCc4cc5c(cn4)OCCO5)CC3)c2c1.Cl,Inhibition,[1],100%
same,Inhibition,[2],88%
same,Inhibition,[3],1%
COc1ccc2c(=NN=Cc3cccnc3)cc(C)[nH]c2c1,Inhibition,[1],85%
same,Inhibition,[2],12%
same,Inhibition,[3],0%
Cl.N#Cc1ccc2c(c1)CCN(CCC1CCC(NC(=O)/C=C/c3cccc4cc[nH]c34)CC1)CC2 (configuration not stated),Inhibition,[1],89%
same,Inhibition,[2],29%
same,Inhibition,[3],22%
Cc1ccc(C)c(NC(=O)CC2C(=O)N(c3ccccc3)C(=S)N2Cc2ccco2)c1 (configuration not stated),Inhibition,[1],100%
same,Inhibition,[2],99%
same,Inhibition,[3],9%
